PubChem BioAssay AID720706 (Broad Institute, 2013)
In all, about 350,000 compounds went through this assay and about 5,500 (1.6%) were called active.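 Rule for the calls: active = significant combined selectivity score with lowered wild-type GFP, culture density cut under 30%, mutant RFP and density less affected; inactive = any of these conditions unmet.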 The sample as a whole holds a higher share of actives than the screen did.

Experiment: reduced GFP signal of wild-type E. coli, primary screen, bacterial rRNA inhibitor project, GFP/RFP fluorescence, OD600, single point (AID 720706)
Settings: E. coli WT GFP vs humanized-ribosome RFP mutants, 24 h; GFP signal change (wild-type ribosome): stronger effect = lower value, DMSO median 0, no signal -100; OD600 change: measured here: OD600 growth, DMSO median 0, no signal -100; RFP signal change: measured here: RFP humanized mutant strains, DMSO median 0, no signal -100, concentration not given here

Compound | GFP signal change (wild-type ribosome) | OD600 change | RFP signal change
COc1ccc(NC(=O)N(C)C[C@@H]2Oc3ccc(NS(=O)(=O)c4ccc(C)cc4)cc3CC(=O)N([C@@H](C)CO)C[C@H]2C)cc1 | 0.124% (inactive) | -3.65% | 1.41%
O=C(Nc1ccc2c(c1)OCO2)C1CC1(Cl)Cl (stereo unspecified) | -1.64% (inactive) | 3.17% | -2.98%
COc1ccc2c3c(n(C)c2c1)[C@H](CO)NCC31CN(S(=O)(=O)c2cccc(C)c2)C1 | -0.56% (inactive) | -33% | 8.22%
Cc1ncoc1C(=O)NCCC(c1ccccc1)c1ccccc1 | -22.1% (active) | -9.13% | 0.235%
Cc1ccc(NC(=O)N2CCC(c3nc4c(nnn4Cc4c(F)cccc4Cl)c(=O)[nH]3)CC2)cc1 | -32.9% (active) | -18.6% | -4.28%
O=C(Nc1ccccc1)Oc1cccc2cccnc12 | 7.63% (inactive) | 14.2% | 1.55%
Cc1cc2cc(CN(Cc3cccs3)Cc3nnnn3CC3CCCO3)c(=O)[nH]c2cc1C (stereo unspecified) | -7.06% (inactive) | -4.84% | -2.86%
COc1ccc(NC(=O)CSc2nc(SC)ns2)c(OC)c1 | -4.47% (inactive) | -9.82% | 2.07%
CC(C)NC(=O)N(C)C[C@H]1Oc2cc(-c3cncnc3)ccc2S(=O)(=O)N([C@@H](C)CO)C[C@H]1C | 3.27% (inactive) | 3.02% | -2.21%
COCC(=O)Nc1ccc2c(c1)[C@H]1C[C@H](CC(=O)NCc3ccccn3)O[C@H](CO)[C@H]1O2 | -0.801% (inactive) | -4.21% | -2.1%
CC1(C(=O)NS(=O)(=O)c2ccc3ccccc3c2)CCN1C(=O)C1(c2ccc(Cl)cc2)CCC1 (stereo unspecified) | -33.2% (inactive) | -59.6% | -12.6%
Cc1ccc(C(=O)NN(CCC#N)C2=NS(=O)(=O)c3ccccc32)cc1 | 11% (inactive) | 11% | 1.04%
C[C@@H]1CN([C@@H](C)CO)S(=O)(=O)c2ccc(/C=C/c3ccccc3)cc2O[C@@H]1CN(C)C(=O)Nc1cc(F)ccc1F | -1.81% (inactive) | 7.09% | -0.095%
N#C[C@@H]1[C@H](c2ccccc2)[C@H](CO)N1C(=O)CN1CCOCC1 | 13.7% (inactive) | 21.2% | 0.395%
CO[C@@H]1CN(C)C(=O)c2cc(NC(=O)C3CCCC3)ccc2OC[C@@H](C)N(C(=O)Nc2ccc(C(F)(F)F)cc2)C[C@H]1C | -37.8% (active) | -17.8% | -5.86%
CCN(CC)CCN(C(=O)c1cc(Cl)sc1Cl)c1nc2cc3c(cc2s1)OCO3 | 4.27% (inactive) | -1.1% | -0.673%

Compound | GFP signal change (wild-type ribosome) | OD600 change | RFP signal change
O=c1oc2ccccc2c(NC2CCCCC2)c1NS(=O)(=O)c1ccc(Cl)cc1 | 11.9% (inactive) | 7.09% | -0.375%
COc1ccc(NC(=O)N(C)C[C@H]2Oc3ccc(NC(=O)Nc4ccc5c(c4)OCO5)cc3C(=O)N([C@H](C)CO)C[C@H]2C)cc1 | 0.515% (inactive) | 4.81% | 0.195%
CCC(=O)N1CC(=O)N2[C@@H](CO)[C@H](c3ccc(C#CC4CCCC4)cc3)[C@@H]2C1 | 1.66% (inactive) | -3.78% | -1.59%
COc1ccccc1N1CCN(/N=C/c2ccc(O)cc2O)CC1 | 2.04% (inactive) | 0.96% | -2.29%
CCC(=O)N1CC2(CN(Cc3cccnc3)C2)c2c(n(C)c3cc(OC)ccc23)[C@@H]1CO | 1.02% (inactive) | -2.19% | -2.12%
CCOCCCNC(=O)C1(O)c2cc(Br)ccc2NC(=O)N1c1ccc(C)c(C)c1 (stereo unspecified) | 4.8% (inactive) | 3.91% | 0.676%
COc1ccc2c3c(n(C)c2c1)[C@H](CO)NCC31CN(Cc2cc(F)ccc2F)C1 | -2.04% (inactive) | 1.28% | 1.51%
COCC#Cc1ccc2c(c1)O[C@H](CN(C)C(=O)CC1CC1)[C@@H](C)CN([C@@H](C)CO)S2(=O)=O | 1.22% (inactive) | 3.88% | -1.84%
CCc1cc2cc(OC)ccc2nc1SCC(=O)Nc1cc(OC)c(OC)cc1C(=O)O | -19.8% (active) | -8.13% | -0.961%
Cc1ccc(S(=O)(=O)NCCC(c2ccccc2)c2ccccc2)cc1C(=O)O | -40.5% (active) | -24.2% | -13.9%
COc1ccc(-c2cn(CC[C@@H]3CC[C@@H](NS(=O)(=O)c4ccccc4C)[C@H](CO)O3)nn2)cc1 | -0.161% (inactive) | 0.015% | 1.23%
COc1ccc2c3c(n(C)c2c1)[C@@H](CO)N(Cc1ccccc1OC)CC31CN(CC2CCOCC2)C1 | 2.13% (inactive) | 1.76% | -0.161%
COc1ccc2c3c(n(C)c2c1)[C@H](CO)N(Cc1ccccc1)CC31CCN(C)CC1 | 0.784% (inactive) | 7.81% | 2.48%
CCOc1ccc(/C(O)=C2\C(=O)C(=O)N(c3ccc(OC)cc3)C2c2ccccc2[N+](=O)[O-])cc1 (stereo unspecified) | -20.6% (active) | 6.17% | 5.06%
O=C(Nc1ccc(C2CC2(Cl)Cl)cc1)c1cccc([N+](=O)[O-])c1 (stereo unspecified) | -27.9% (active) | -19.1% | -6.25%
Cn1cc(CCC(=O)NCc2ccc3c(c2)OCO3)c2ccccc21 | -21.5% (active) | -10.6% | 2.95%
